Results: PubChem BioAssay (NCI)
The panel holds about 83,000 compounds, 20% with a hit somewhere; the sample as a whole holds those more often.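 Results are percent growth after 48 hours of single-concentration exposure. 100 means growth as in untreated cells, lower positive values show inhibition; negative values down to -100 show cell death.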 Values without a mark were called inactive. The source made the active and inactive calls. Rule for the calls: active = growth percent below 10; inactive = the rest.

Assays:
Assay in all cases: NCI-60 one-dose screen, 48 h (100 = growth as untreated, 0 = no growth, -100 = all killed)
Details in all cases: 10 µM unless noted
SR leukemia = tested on: SR leukemia
RPMI-8226 leukemia = tested on: RPMI-8226 leukemia
OVCAR-8 ovarian = tested on: OVCAR-8 ovarian
OVCAR-5 ovarian = tested on: OVCAR-5 ovarian
OVCAR-4 ovarian = tested on: OVCAR-4 ovarian
SK-OV-3 ovarian = tested on: SK-OV-3 ovarian
IGROV1 ovarian = tested on: IGROV1 ovarian
HS 578T breast = tested on: HS 578T breast
NCI/ADR-RES ovarian = tested on: NCI/ADR-RES ovarian
T-47D breast = tested on: T-47D breast
BT-549 breast = tested on: BT-549 breast
MDA-MB-435 melanoma = tested on: MDA-MB-435 melanoma
SW-620 colon = tested on: SW-620 colon
MCF7 breast = tested on: MCF7 breast
HCT-116 colon = tested on: HCT-116 colon
HCC-2998 colon = tested on: HCC-2998 colon
KM12 colon = tested on: KM12 colon
OVCAR-3 ovarian = tested on: OVCAR-3 ovarian

Row | Structure (SMILES) | growth (SR leukemia) | growth (RPMI-8226 leukemia) | growth (OVCAR-8 ovarian) | growth (OVCAR-5 ovarian) | growth (OVCAR-4 ovarian) | growth (SK-OV-3 ovarian) | growth (IGROV1 ovarian) | growth (HS 578T breast) | growth (NCI/ADR-RES ovarian) | growth (T-47D breast) | growth (BT-549 breast) | growth (MDA-MB-435 melanoma) | growth (SW-620 colon) | growth (MCF7 breast) | growth (HCT-116 colon) | growth (HCC-2998 colon) | growth (KM12 colon) | growth (OVCAR-3 ovarian)
1 | COc1ccc(NC(=O)c2sc3nc(C)c(C(O)c4ccccc4)cc3c2N)cc1 (configuration not stated) | 4.79% (active) | 11.8% | 27.6% | 37.9% | 78% | 24.1% | 36.6% | 22.8% | 10.6% | 23.9% | 65.8% | -27.8% (active) | 25.4% | 19.1% | 21.4% | 19.4% | 20.3% | –
2 | Cc1ncc(C(=O)Nc2ccc(CN3CCN(C)CC3)c(C(F)(F)F)c2)cc1C#Cc1cnc(N)c2ccncc12 | -41% (active) | -43.7% (active) | -35.5% (active) | -13.6% (active) | -16.9% (active) | -34.7% (active) | – | -19% (active) | -25.1% (active) | -37.3% (active) | 22.9% | -94% (active) | -59.5% (active) | -72% (active) | -87.6% (active) | -89.3% (active) | -70% (active) | -43.6% (active)
3 | Nc1c(C(=O)O)cc(Cl)cc1[N+](=O)[O-] | 109% | 104% | 92.7% | 90.4% | 99.5% | 101% | – | 101% | 97.8% | 95.6% | 109% | 105% | 99.5% | 95.2% | 94.6% | 95.1% | 105% | 105%
4 | Cc1cccc(NC(=O)CSc2nc3ccc([N+](=O)[O-])cc3[nH]2)c1 | 96.2% | 55.5% | 83.6% | 99.2% | 59.3% | – | 87.4% | 83.4% | 74.4% | 51.8% | 100% | 72% | – | – | 70% | 96.9% | 81.9% | 72.7%
5 | Cn1cc(-c2ccc3cc(-c4ccc(CC(=O)Nc5cc(C(C)(C)C)on5)cc4)cnc3c2)cn1 | 3.71% (active) | 19.6% | 20.4% | 56.7% | -21.9% (active) | – | 3.11% (active) | 9.69% (active) | 33.1% | 34.5% | 33% | 17.1% | 12.8% | 40.8% | 9.3% (active) | 57.8% | 9.57% (active) | 48.9%
6 | c1ccc(CNc2ccc3nc(CCC4CCCCC4)[nH]c3c2)cc1 | 80.8% | 47.9% | 72.3% | 63.4% | 47.5% | – | 53.5% | 80.9% | 61.8% | 33.9% | 72.2% | 81.6% | 67.8% | 62% | 54.6% | 45.8% | 66.7% | 63.9%
7 | CCCCCCCCCCCCCCCCOC(=O)c1c(C)[nH]c(/C=C2\N=C(c3ccc[nH]3)C=C2OC)c1C | 68.2% | -2.3% (active) | 15.3% | 78.4% | 72.2% | 70.4% | – | 65.9% | 26.6% | 31.2% | 55.1% | 15.7% | 10.9% | 8.67% (active) | -0.291% (active) | 24.3% | 22.7% | –
8 | CCOC(=O)CSc1nc2sc3c(c2c(=O)n1-c1ccc([N+](=O)[O-])cc1)CCCCC3 | 76.7% | 91.6% | 58.4% | 72.2% | 31% | – | 68.7% | 39.7% | 84.3% | 76.7% | 97.2% | 77.3% | 81.3% | 76.2% | 51.3% | 82% | 89.7% | 51.8%
9 | COc1cc(C2Cc3ncccc3-c3[nH]c(=O)c4cccnc4c32)cc(OC)c1OC (configuration not stated) | 11.8% | 37.6% | 17.3% | 52.2% | 58% | – | 48.6% | – | 31.1% | 45.6% | 40.6% | -50.3% (active) | 26.7% | 16% | 13.8% | 25.1% | 23% | -11.3% (active)
10 | CN(C)c1ccc(-c2cc(-c3ccc(Nc4nc(Nc5ccc(Cl)cc5)nc(Nc5ccc(Cl)cc5)n4)cc3)nc(N)c2C#N)cc1 | 40.6% | -27.1% (active) | 68% | 87.1% | 88.5% | 102% | – | 82.5% | 78% | 41.3% | 95.6% | 84% | – | 41.9% | 60.5% | 107% | 74.1% | 88.3%
11 | CCN1CCN(CC(=O)Nc2nc3ccc(NCc4ccc(Br)cc4)cc3s2)CC1 | 0.987% (active) | 41.8% | 81.8% | 76% | 72.9% | – | 86.8% | 81.3% | 79.3% | 48.1% | 85.7% | -6.35% (active) | 5.94% (active) | 10.3% | 17.8% | 62.6% | 52.8% | 57.2%
12 | N=C(N)c1ccc(-c2ccc(-c3ccc(F)cc3)s2)s1 | -32.6% (active) | -18.6% (active) | -54.7% (active) | -28.8% (active) | -23.8% (active) | – | -27.5% (active) | 84.6% | -33.3% (active) | -38.2% (active) | 80% | -88.7% (active) | -65.2% (active) | -67% (active) | -57.3% (active) | -73.3% (active) | -76.1% (active) | -57.8% (active)
13 | CCOC(=O)NN1CC(O)=C(c2nc(-c3ccc(Br)cc3)cs2)C1=N | 61.4% | 115% | 97% | 89.5% | 118% | – | 53% | 110% | 108% | 94.2% | 116% | 103% | – | 103% | 132% | 113% | 118% | 99.9%
14 | CCOC(=O)c1c2c(n3ccccc13)C(=O)c1ncccc1C2=O | 18.6% | 29.2% | 5.6% (active) | 42.2% | 16.6% | – | 31.8% | 52.6% | 4.98% (active) | 41.8% | 31.6% | 39.8% | 21.9% | 5.14% (active) | 0.586% (active) | 38.2% | 24.1% | -19.8% (active)
15 | c1ccc2cc(Cn3c[n+](Cc4ccc5ccccc5c4)c4ccccc43)ccc2c1 | -66.7% (active) | -53.6% (active) | -47.9% (active) | 22.3% | -14.9% (active) | -0.377% (active) | – | 3.56% (active) | 91.2% | -8.43% (active) | -82.7% (active) | -52.6% (active) | – | – | -90.6% (active) | -53.3% (active) | -85.9% (active) | -50.8% (active)
16 | COc1ccc(NC(=O)c2ccc(C(=O)Nc3ccc(OC)cc3OC)cc2)c(OC)c1 | 87.9% | 80.1% | 44.5% | 81.2% | 88.2% | – | 54.7% | – | 79.6% | 71.9% | 43.6% | 93.3% | 97.9% | 75.2% | 78.1% | 72.2% | 103% | 90.6%
17 | CC1(C)CC[C@]2(C(=O)O)CC[C@]3(C)C(=CC[C@@H]4[C@@]5(C)C[C@@H](Cc6cn([C@@H]7O[C@H](CO)[C@@H](O)[C@H](O)[C@H]7O)nn6)[C@H](O)C(C)(C)[C@@H]5CC[C@]43C)[C@@H]2C1 | 94.7% | 103% | 98.7% | 102% | 96.6% | – | 108% | 96.8% | 105% | 94.2% | 101% | 104% | 102% | 91.4% | 96.4% | 104% | 104% | 104%
18 | C=CCCC(=O)N1C=CC(=O)[C@H](O)[C@@H]1/C=C/c1ccccc1 | 43.8% [100 µM] | 54.2% [100 µM] | 37% [100 µM] | 62.2% [100 µM] | 55.4% [100 µM] | – | 51% [100 µM] | 87.6% [100 µM] | 19.8% [100 µM] | 39.7% [100 µM] | 59.6% [100 µM] | 59.6% [100 µM] | 40.6% [100 µM] | 19.3% [100 µM] | 18.5% [100 µM] | 42.5% [100 µM] | 33.3% [100 µM] | 30.3% [100 µM]
